# Assay results from article PMC7862700, “An all-to-all approach to the identification of sequence-specific readers for epigenetic DNA modifications on cytosine”.
# How the values were obtained:
# Experiment in all cases: DAPPL (digital affinity profiling via proximity ligation, sequencing); 10 mM Tris-HCl pH 7.5, 50 mM NaCl, 1 mM DTT, 4% glycerol, room temperature, 30 min; GST-TFs on glutathione beads, 16-mer random dsDNA library, 0.1% formaldehyde crosslink after washing; high values mean tight binding
# Settings in all cases: protein: recombinant; tags: N-terminal GST; dsDNA, one strand shown
# ERF = molecular target: T1, ERF (Homo sapiens, UniProt P50548 1-548)
# T1 sequence: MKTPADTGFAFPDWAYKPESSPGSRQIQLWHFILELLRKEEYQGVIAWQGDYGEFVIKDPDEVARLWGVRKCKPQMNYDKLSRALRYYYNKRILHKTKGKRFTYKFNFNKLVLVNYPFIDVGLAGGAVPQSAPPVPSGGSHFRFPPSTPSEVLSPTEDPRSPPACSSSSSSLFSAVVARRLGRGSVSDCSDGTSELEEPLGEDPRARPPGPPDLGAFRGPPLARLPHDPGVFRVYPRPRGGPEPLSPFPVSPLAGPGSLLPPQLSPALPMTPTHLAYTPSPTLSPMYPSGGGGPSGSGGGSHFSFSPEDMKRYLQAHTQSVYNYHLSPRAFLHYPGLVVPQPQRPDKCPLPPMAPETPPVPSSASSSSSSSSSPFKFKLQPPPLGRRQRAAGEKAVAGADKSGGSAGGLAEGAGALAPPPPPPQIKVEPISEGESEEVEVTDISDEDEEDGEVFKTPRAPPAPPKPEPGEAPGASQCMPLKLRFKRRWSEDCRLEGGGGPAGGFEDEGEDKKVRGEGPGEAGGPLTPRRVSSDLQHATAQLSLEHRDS
# Procedure, shortened: (§1)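 Binding signal is each hexamer's read frequency for a factor divided by its frequency in the tag-only sample. The factors were GST-fused human transcription factors from yeast, captured on glutathione beads, DNA-barcoded and pooled with that sample. Pools were incubated with 200 nmole of a random double-stranded 16-mer DNA library in Tris/NaCl/DTT/glycerol buffer at room temperature for 30 min, then washed, crosslinked with 0.1% formaldehyde, proximity-ligated with BsaI/T4 ligase (1 h, 37 °C), PCR-amplified and sequenced on an Illumina NextSeq500.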
# ETV3L = molecular target: T2, ETV3L (Homo sapiens, UniProt Q6ZN32 1-361)
# T2 sequence: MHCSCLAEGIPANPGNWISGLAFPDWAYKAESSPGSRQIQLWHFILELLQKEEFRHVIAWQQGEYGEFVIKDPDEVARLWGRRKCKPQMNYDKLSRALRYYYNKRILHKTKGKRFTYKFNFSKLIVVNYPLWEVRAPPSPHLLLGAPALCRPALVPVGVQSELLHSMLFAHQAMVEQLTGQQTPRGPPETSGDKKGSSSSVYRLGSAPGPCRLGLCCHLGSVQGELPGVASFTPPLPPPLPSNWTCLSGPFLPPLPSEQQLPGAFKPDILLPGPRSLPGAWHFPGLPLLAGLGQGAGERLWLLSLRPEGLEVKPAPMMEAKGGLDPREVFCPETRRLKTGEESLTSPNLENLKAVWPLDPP
# Procedure, shortened: as §1
# ETS2 = molecular target: T3, ETS2 (Homo sapiens, UniProt P15036 1-469)
# T3 sequence: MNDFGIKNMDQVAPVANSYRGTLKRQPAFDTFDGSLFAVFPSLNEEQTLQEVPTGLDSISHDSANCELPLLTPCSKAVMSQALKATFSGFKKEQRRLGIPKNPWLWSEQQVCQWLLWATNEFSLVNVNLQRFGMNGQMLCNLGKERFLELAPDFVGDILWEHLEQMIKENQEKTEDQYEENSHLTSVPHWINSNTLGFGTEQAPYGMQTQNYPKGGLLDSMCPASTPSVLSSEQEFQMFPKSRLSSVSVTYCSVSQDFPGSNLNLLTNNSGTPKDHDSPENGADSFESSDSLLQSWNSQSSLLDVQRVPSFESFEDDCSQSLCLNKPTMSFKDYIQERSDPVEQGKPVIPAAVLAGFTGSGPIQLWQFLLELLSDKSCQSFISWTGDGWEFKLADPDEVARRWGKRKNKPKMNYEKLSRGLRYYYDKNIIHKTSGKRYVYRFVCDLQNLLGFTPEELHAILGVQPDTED
# Procedure, shortened: as §1
# SPDEF = molecular target: T4, SPDEF (Homo sapiens, UniProt O95238 1-335)
# T4 sequence: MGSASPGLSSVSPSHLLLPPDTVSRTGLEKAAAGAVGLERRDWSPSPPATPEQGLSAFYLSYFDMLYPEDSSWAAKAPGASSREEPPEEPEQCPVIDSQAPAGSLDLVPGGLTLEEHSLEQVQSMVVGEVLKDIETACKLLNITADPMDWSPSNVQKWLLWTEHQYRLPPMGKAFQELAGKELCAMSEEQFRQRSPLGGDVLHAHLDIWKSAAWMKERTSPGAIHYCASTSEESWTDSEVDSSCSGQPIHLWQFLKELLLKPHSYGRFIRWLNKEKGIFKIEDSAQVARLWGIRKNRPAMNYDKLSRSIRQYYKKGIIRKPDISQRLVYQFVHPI
# Procedure, shortened: as §1
# ETV7 = molecular target: T5, ETV7 (Homo sapiens, UniProt Q9Y603 1-341)
# T5 sequence: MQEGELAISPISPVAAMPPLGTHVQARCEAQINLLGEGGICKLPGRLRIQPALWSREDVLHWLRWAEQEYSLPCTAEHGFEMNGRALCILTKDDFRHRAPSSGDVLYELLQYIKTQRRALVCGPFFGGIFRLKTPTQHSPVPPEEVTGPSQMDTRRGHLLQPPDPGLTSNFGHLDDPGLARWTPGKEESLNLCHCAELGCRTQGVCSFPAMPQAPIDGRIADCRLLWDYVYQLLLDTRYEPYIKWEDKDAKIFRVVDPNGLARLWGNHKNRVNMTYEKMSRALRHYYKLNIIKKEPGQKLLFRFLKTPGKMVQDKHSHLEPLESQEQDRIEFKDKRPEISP
# Procedure, shortened: as §1
# ELF5 = molecular target: T6, ELF5 (Homo sapiens, UniProt Q9UKW6-2 1-255)
# T6 sequence: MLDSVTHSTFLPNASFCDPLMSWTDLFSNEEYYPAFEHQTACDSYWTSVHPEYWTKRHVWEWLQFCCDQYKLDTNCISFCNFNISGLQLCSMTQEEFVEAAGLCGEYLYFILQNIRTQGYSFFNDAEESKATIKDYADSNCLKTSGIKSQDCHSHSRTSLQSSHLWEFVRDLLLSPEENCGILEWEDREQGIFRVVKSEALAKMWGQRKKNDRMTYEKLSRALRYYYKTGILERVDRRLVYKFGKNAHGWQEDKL
# Procedure, shortened: as §1
# ETV3 = molecular target: T7, ETV3 (Homo sapiens, UniProt P41162-2 1-143)
# T7 sequence: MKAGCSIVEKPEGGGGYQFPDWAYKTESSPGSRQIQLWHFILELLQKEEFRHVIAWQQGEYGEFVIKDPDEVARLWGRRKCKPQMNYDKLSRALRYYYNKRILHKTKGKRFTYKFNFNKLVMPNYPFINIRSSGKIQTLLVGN
# Procedure, shortened: as §1
# ETV6 = ETV6 (Homo sapiens, UniProt P41212 1-452)
# Procedure, shortened: as §1
# ETV6, sequence (P41212 whole entry): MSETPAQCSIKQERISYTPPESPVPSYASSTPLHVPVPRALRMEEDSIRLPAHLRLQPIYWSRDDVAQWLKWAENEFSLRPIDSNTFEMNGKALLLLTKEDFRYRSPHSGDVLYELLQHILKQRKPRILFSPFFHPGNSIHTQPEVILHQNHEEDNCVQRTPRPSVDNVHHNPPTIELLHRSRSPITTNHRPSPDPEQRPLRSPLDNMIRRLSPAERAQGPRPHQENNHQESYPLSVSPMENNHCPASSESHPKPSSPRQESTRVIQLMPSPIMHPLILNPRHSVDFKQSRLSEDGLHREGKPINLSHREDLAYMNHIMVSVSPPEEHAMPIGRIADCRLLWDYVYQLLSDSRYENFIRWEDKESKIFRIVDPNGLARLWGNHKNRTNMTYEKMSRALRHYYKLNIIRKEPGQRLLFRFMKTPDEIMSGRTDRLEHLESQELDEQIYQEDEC
Sequence,binding signal (ERF),binding signal (ETV3L),binding signal (ETS2),binding signal (SPDEF),binding signal (ETV7),binding signal (ELF5),binding signal (ETV3),binding signal (ETV6)
ATCCTT,"1.56 fold enrichment (6-mer frequency, TF over GST control)","1.58 fold enrichment (6-mer frequency, TF over GST control)","1.47 fold enrichment (6-mer frequency, TF over GST control)","2.13 fold enrichment (6-mer frequency, TF over GST control)","1.49 fold enrichment (6-mer frequency, TF over GST control)","2.26 fold enrichment (6-mer frequency, TF over GST control)","1.84 fold enrichment (6-mer frequency, TF over GST control)","1.68 fold enrichment (6-mer frequency, TF over GST control)"
CGATTA,"1.07 fold enrichment (6-mer frequency, TF over GST control)","1.23 fold enrichment (6-mer frequency, TF over GST control)","1.08 fold enrichment (6-mer frequency, TF over GST control)","1.09 fold enrichment (6-mer frequency, TF over GST control)","1.18 fold enrichment (6-mer frequency, TF over GST control)","1.11 fold enrichment (6-mer frequency, TF over GST control)","1.18 fold enrichment (6-mer frequency, TF over GST control)","1.13 fold enrichment (6-mer frequency, TF over GST control)"
AAGTAA,"1.27 fold enrichment (6-mer frequency, TF over GST control)","1.31 fold enrichment (6-mer frequency, TF over GST control)","1.27 fold enrichment (6-mer frequency, TF over GST control)","1.23 fold enrichment (6-mer frequency, TF over GST control)","1.27 fold enrichment (6-mer frequency, TF over GST control)","1.42 fold enrichment (6-mer frequency, TF over GST control)","1.28 fold enrichment (6-mer frequency, TF over GST control)","1.45 fold enrichment (6-mer frequency, TF over GST control)"
GCACTT,"1.61 fold enrichment (6-mer frequency, TF over GST control)","1.84 fold enrichment (6-mer frequency, TF over GST control)","1.76 fold enrichment (6-mer frequency, TF over GST control)","1.91 fold enrichment (6-mer frequency, TF over GST control)","1.92 fold enrichment (6-mer frequency, TF over GST control)","1.88 fold enrichment (6-mer frequency, TF over GST control)","1.94 fold enrichment (6-mer frequency, TF over GST control)","2 fold enrichment (6-mer frequency, TF over GST control)"
AAACTC,"1.24 fold enrichment (6-mer frequency, TF over GST control)","1.17 fold enrichment (6-mer frequency, TF over GST control)","1.19 fold enrichment (6-mer frequency, TF over GST control)","1.07 fold enrichment (6-mer frequency, TF over GST control)","1.24 fold enrichment (6-mer frequency, TF over GST control)","1.21 fold enrichment (6-mer frequency, TF over GST control)","1.15 fold enrichment (6-mer frequency, TF over GST control)","1.25 fold enrichment (6-mer frequency, TF over GST control)"
TATTAT,"1.19 fold enrichment (6-mer frequency, TF over GST control)","1.24 fold enrichment (6-mer frequency, TF over GST control)","1.16 fold enrichment (6-mer frequency, TF over GST control)","1.29 fold enrichment (6-mer frequency, TF over GST control)","1.28 fold enrichment (6-mer frequency, TF over GST control)","1.2 fold enrichment (6-mer frequency, TF over GST control)","1.27 fold enrichment (6-mer frequency, TF over GST control)","1.3 fold enrichment (6-mer frequency, TF over GST control)"
AGCAAT,"1.1 fold enrichment (6-mer frequency, TF over GST control)","1.03 fold enrichment (6-mer frequency, TF over GST control)","1.1 fold enrichment (6-mer frequency, TF over GST control)","1.04 fold enrichment (6-mer frequency, TF over GST control)","1.25 fold enrichment (6-mer frequency, TF over GST control)","1.08 fold enrichment (6-mer frequency, TF over GST control)","1.18 fold enrichment (6-mer frequency, TF over GST control)","1.14 fold enrichment (6-mer frequency, TF over GST control)"
CTCGAG,"1.29 fold enrichment (6-mer frequency, TF over GST control)","1.25 fold enrichment (6-mer frequency, TF over GST control)","1.17 fold enrichment (6-mer frequency, TF over GST control)","1.16 fold enrichment (6-mer frequency, TF over GST control)","1.36 fold enrichment (6-mer frequency, TF over GST control)","1.16 fold enrichment (6-mer frequency, TF over GST control)","1.16 fold enrichment (6-mer frequency, TF over GST control)","1.32 fold enrichment (6-mer frequency, TF over GST control)"
AAAGTA,"1.11 fold enrichment (6-mer frequency, TF over GST control)","1.18 fold enrichment (6-mer frequency, TF over GST control)","1.17 fold enrichment (6-mer frequency, TF over GST control)","1.13 fold enrichment (6-mer frequency, TF over GST control)","1.21 fold enrichment (6-mer frequency, TF over GST control)","1.18 fold enrichment (6-mer frequency, TF over GST control)","1.14 fold enrichment (6-mer frequency, TF over GST control)","1.15 fold enrichment (6-mer frequency, TF over GST control)"
ACGCTT,"1.5 fold enrichment (6-mer frequency, TF over GST control)","1.35 fold enrichment (6-mer frequency, TF over GST control)","1.42 fold enrichment (6-mer frequency, TF over GST control)","1.39 fold enrichment (6-mer frequency, TF over GST control)","1.52 fold enrichment (6-mer frequency, TF over GST control)","1.22 fold enrichment (6-mer frequency, TF over GST control)","1.4 fold enrichment (6-mer frequency, TF over GST control)","1.45 fold enrichment (6-mer frequency, TF over GST control)"
CTTTTG,"1.62 fold enrichment (6-mer frequency, TF over GST control)","1.31 fold enrichment (6-mer frequency, TF over GST control)","1.45 fold enrichment (6-mer frequency, TF over GST control)","1.46 fold enrichment (6-mer frequency, TF over GST control)","1.44 fold enrichment (6-mer frequency, TF over GST control)","1.28 fold enrichment (6-mer frequency, TF over GST control)","1.24 fold enrichment (6-mer frequency, TF over GST control)","1.46 fold enrichment (6-mer frequency, TF over GST control)"
TCTACC,"1.73 fold enrichment (6-mer frequency, TF over GST control)","1.78 fold enrichment (6-mer frequency, TF over GST control)","1.6 fold enrichment (6-mer frequency, TF over GST control)","1.6 fold enrichment (6-mer frequency, TF over GST control)","1.44 fold enrichment (6-mer frequency, TF over GST control)","1.61 fold enrichment (6-mer frequency, TF over GST control)","1.52 fold enrichment (6-mer frequency, TF over GST control)","1.54 fold enrichment (6-mer frequency, TF over GST control)"
